# The campaign covered roughly 310,000 compounds. About 14,000 (4.5%) showed an effect of 50% or more. The effect is printed as a negative number. This is one part of a sample in which strong results are shown more often than they occur.
# Target: human ether-à-go-go-related gene (hERG) potassium channel (human, UniProt Q12809)
# Test: primary screen, population patch clamp on CHO cells stably expressing hERG; higher = less effect of the substance
# 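Further: peak tail current of the secondary pulse compared with the same well before compound.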
# Sequence of human ether-à-go-go-related gene (hERG) potassium channel (Q12809 whole entry, looked up): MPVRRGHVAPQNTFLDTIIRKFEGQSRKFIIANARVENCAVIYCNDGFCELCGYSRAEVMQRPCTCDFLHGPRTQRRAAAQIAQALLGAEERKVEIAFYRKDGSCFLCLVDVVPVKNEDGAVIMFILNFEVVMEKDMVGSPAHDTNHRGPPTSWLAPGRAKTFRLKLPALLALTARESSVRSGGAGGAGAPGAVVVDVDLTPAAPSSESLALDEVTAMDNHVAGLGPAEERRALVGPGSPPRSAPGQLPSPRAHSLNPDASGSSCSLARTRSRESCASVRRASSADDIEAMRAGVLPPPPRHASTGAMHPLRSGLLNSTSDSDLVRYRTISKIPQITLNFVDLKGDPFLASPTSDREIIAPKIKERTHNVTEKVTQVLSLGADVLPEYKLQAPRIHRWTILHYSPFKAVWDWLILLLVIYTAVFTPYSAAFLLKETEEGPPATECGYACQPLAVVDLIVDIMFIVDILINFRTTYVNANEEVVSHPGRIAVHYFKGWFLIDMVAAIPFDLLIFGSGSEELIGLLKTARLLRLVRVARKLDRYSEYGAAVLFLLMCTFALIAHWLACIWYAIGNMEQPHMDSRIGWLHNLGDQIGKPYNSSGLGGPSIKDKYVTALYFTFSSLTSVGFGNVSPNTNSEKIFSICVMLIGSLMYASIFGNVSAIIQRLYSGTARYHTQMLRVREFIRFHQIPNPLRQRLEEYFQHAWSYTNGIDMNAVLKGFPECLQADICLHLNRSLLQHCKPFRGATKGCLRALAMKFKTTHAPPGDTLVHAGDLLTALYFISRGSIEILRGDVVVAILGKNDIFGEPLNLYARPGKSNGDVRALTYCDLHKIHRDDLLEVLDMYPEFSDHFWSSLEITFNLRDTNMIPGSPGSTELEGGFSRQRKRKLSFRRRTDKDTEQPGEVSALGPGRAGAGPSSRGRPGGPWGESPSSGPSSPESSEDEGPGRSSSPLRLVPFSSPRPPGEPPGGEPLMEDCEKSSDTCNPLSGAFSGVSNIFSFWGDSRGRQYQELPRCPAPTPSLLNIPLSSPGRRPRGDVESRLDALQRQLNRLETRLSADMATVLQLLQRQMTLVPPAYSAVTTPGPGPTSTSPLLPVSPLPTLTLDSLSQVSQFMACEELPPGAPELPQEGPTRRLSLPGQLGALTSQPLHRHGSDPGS
row,SMILES,"hERG current change (%, negative = inhibition) at 10uM"
1,Cc1ccc(S(=O)(=O)N2[C@@H](c3ccccc3)C(C(=O)O)=CC[C@H]2c2ccc(Cl)cc2)cc1,18.6%
2,O=C(CNc1cccc(S(=O)(=O)N2CCCC2)c1)Nc1cccc(Br)c1,-18.5%
3,CCCCN(C)CCNC(=S)Nc1ccc2nc(N3CCN(CC)CC3)cc(C)c2c1,2.83%
4,COc1ccc(N2CCN(C(=O)CCC(=O)NNc3nc4ccccc4c4nc(C)nn34)CC2)cc1,-29.1%
5,O=C(CN(CC1CCCO1)C(=O)CNS(=O)(=O)c1ccc(Cl)cc1)NCCc1ccccc1 (stereo not drawn),-20.8%
6,Nc1cc(N)nc(SCC(=O)NCc2ccco2)n1,9.13%
7,O=C(O)c1cccc(OS(=O)(=O)c2cc(Br)ccc2Br)c1,-9.65%
8,Cc1ccc(NC(=O)c2cc(S(=O)(=O)N3CCOCC3)cn2C)cc1Cl,11.2%
9,COc1ccc(C(=O)NCc2ccccc2OC)c(OC)c1,-11.6%
10,Cc1ccc(OCCCNCCO)c(Br)c1.O=C(O)C(=O)O,-10.5%
11,Cl.O=C(c1cccc(S(=O)(=O)N2CCCCC2)c1)N1CCN(Cc2ccccc2)CC1,-56.6%
12,CCCc1cc(=O)[nH]c(SCC(=O)N2CCN(c3ccc(F)cc3)CC2)n1,-15.2%
13,CCc1ccc2c(COC(=O)C3CSC4(C)CCC(=O)N34)cc(=O)oc2c1 (stereo not drawn),-61.1%
14,NC(=O)c1ccsc1NC(=O)C1CCN(S(=O)(=O)c2cccs2)CC1,-52.4%
15,CCC(C)[C@H](NC(=O)C1CCN(C(=O)[C@H](Cc2ccccc2)NC(=O)OC(C)(C)C)CC1)C(=O)O (stereo partly drawn),-1.42%
16,CCOC(=O)C1=C(COC(=O)COc2ccc(Br)cc2)NC(=O)NC1C (stereo not drawn),2.16%
17,Cc1ccc(C(=O)NC2CCN(CCCC(=O)c3ccc(F)cc3)CC2)cc1,-74%
18,CCn1c(=O)c(C(=O)NNS(=O)(=O)c2ccc(NC(=O)OC)cc2)c(O)c2ccccc21,-56.3%
19,Cn1c(C(=O)NCc2cccnc2)cc2sccc21,-10.2%
20,O=C(O)CCSc1nnc(COc2ccc([N+](=O)[O-])cc2)n1-c1ccccc1,22.8%
21,C[N+](C)(CC#Cc1ccccc1)CC(=O)c1ccc(Cl)cc1,-28.3%
22,CCOC(=O)c1ccc(NC(=O)c2nc[nH]c2C(=O)N2CCc3ccccc3C2)cc1,0.122%

row,SMILES,"hERG current change (%, negative = inhibition) at 10uM"
1,CCOc1ccc(CNC(=O)c2ccc(Sc3ccc(Cl)cc3)c(NC(C)=O)c2)cc1,-8.57%
2,CCOc1ccc(C(=O)O/N=C(\N)c2ccc([N+](=O)[O-])cc2)cc1OCC,-6.93%
3,COc1cc(OC)cc(-c2nc(-c3ccccc3)no2)c1,5.45%
4,O=C(CCCCCCN1C(=O)c2ccccc2C1=O)Nc1nccs1,12.2%
5,O=C(Nc1ccc(Cl)cc1)Nc1cc(S(=O)(=O)N2CCOCC2)ccc1N1CCCC1,-54.5%
6,O=C(COc1ccc(Cl)cc1)Nc1cccc(-c2ccc3nncn3n2)c1,-51.9%
7,CCc1cc(Cn2nc(-c3ccccc3)cc2C(=O)O)on1,-1.7%
8,COc1ccc(-c2cc(C)no2)cc1S(=O)(=O)NCCCN(C)Cc1ccccc1,-29.9%
9,O=C(CN1CCCCCC1)NN(Cc1ccccc1)c1ccccc1.O=C(O)C(=O)O,-72.3%
10,CN1CCc2nc(SCc3cccc(Br)c3)c(C#N)cc2C1,-11.7%
11,O=C(NCCN1CCCCC1)Nc1ccc(F)c(Cl)c1,-33.9%
12,CCc1nnc(SCC(=O)Nc2nccs2)n1CC,18%
13,COC(=O)CN1C(=O)COc2ccc(S(=O)(=O)N3CCCCCC3)cc21,-7.44%
14,CN(C)c1ccc(C(CNS(=O)(=O)c2ccc([N+](=O)[O-])cc2)N2CCOCC2)cc1 (stereo not drawn),-25.9%
15,O=C(O)c1cc(S(=O)(=O)NC2CCCc3ccccc32)ccc1O (stereo not drawn),13.5%
16,CCN(CC)S(=O)(=O)c1cccc(-c2nnc(SC(C)C#N)n2Cc2ccccc2)c1 (stereo not drawn),-7.34%
17,COc1cc(CNc2nc(C)c([N+](=O)[O-])c(C)c2C#N)cc(OC)c1,10.8%
18,O=C(Nc1ccc(C(=O)N2CCN(c3ccccc3F)CC2)cc1)C1=CSCCO1,-50.3%
19,COc1ccc(-c2nn(-c3ccccc3)cc2CN(C)CCn2ccnc2C)c(F)c1,-57.6%
20,COc1ccc(CNC(=O)c2cccc3c2C(=O)N(Cc2cccnc2)C3)cc1,-38.6%
21,CCCCOC(=O)Cn1c(=O)n(CC(=O)OCCCC)c2ccccc21,-33.9%
22,Cc1cc(C)c(OCCCCN(C)C)c(Br)c1.O=C(O)C(=O)O,-41.5%

row,SMILES,"hERG current change (%, negative = inhibition) at 10uM"
1,CN(C)Cc1c(O)ccc2ccccc12,0.0591%
2,Cc1nn(-c2cccc(Cl)c2)c2nc(-c3ccncc3)cc(C(=O)N3CCOCC3)c12,-62.3%
3,O=C(c1cccn2c(=O)c3ccc(Cl)cc3nc12)N1CCC2(CC1)OCCO2,-11.2%
4,C=CCNC(=O)N1CCc2[nH]c3ccc(F)cc3c2C1,6.56%
5,Nc1ccccc1SCc1ccccc1,-2.24%
6,c1ccc(Cn2nc(-c3ccccc3)nc2-c2ccccc2)cc1,-2.5%
7,CCCN=Cc1c(CCC)[nH]n(-c2nc3ccccc3s2)c1=O,-66.9%
8,O=C(O)CSc1nc2ccc(C(=O)c3ccccc3)cc2[nH]1,17.2%
9,O=C(NCc1ccc(F)cc1Cl)C1CCN(S(=O)(=O)N2CCC3(CC2)OCCO3)CC1,-13.9%
10,COc1ccc(-n2nc(C(=O)NCC(=O)NCCCN3CC(C)CC(C)C3)c3ccccc3c2=O)cc1 (stereo not drawn),-37.2%
11,COCCNC(=O)/C(C#N)=C/c1c(N2CCN(c3ccccc3)CC2)nc2ccccn2c1=O,-20.7%
12,Cc1cccc(NC(=O)CN2C(=O)CSC2=O)c1,14.5%
13,COc1cc(/C=C/C(=O)OCC(=O)c2c(N)n(C)c(=O)n(C)c2=O)ccc1OC(F)F,6.4%
14,CC(=O)c1cn(-c2ccc(Cl)cc2)c(=O)n(Cc2ccc(Br)cc2)c1=O,-11.9%
15,COc1ccc(C(CCN(Cc2ccc(OC)c(OC)c2)C(C)=O)C(C)C)cc1 (stereo not drawn),-52.3%
16,O=C(COc1ccccc1O)Nc1ccc(Cl)cc1,5.23%
17,O=C(NCCc1cn2ccccc2n1)c1cc(COc2c(F)cccc2F)on1,-64.9%
18,CCc1nn(CC(=O)NCCCN2CCN(C)CC2)c(=O)c2cc3sc(C)cc3n12,14.8%
19,O=C(c1cn(Cc2ccccc2)nc1-c1cccnc1)N1CCN(Cc2c(F)cccc2Cl)CC1,-4.33%
20,CCC1(CC)C(=O)N(C)C(=O)NC1=Nc1ccccc1,15.8%
21,CC1CC(C)CN(S(=O)(=O)c2ccc(Oc3ccc([N+](=O)[O-])cc3)cc2)C1 (stereo not drawn),-9.72%
22,COc1cccc(C(=O)Nc2cc(NC(=O)c3ccco3)ccc2OC)c1,-5.19%

row,SMILES,"hERG current change (%, negative = inhibition) at 10uM"
1,Cn1c(=O)oc2cc(S(=O)(=O)N3CCC(C(=O)NCc4ccc(F)cc4)CC3)ccc21,-8.93%
2,CCC/C(=N\NC(=O)C1CC1)c1ccc(Br)cc1,11.9%
3,Cc1ccc(OCc2nnc(SCC(=O)Nc3sc(C)c(C)c3C#N)n2C)cc1,12.8%
4,CCN1CCN(C(=O)c2nn(-c3ccc(OC)cc3)c(=O)c3c2c2ccccc2n3C)CC1,-4.67%
5,Nc1ccc(C(=O)N/N=C2\CCCc3c2[nH]c2ccccc32)cc1,16.2%
6,CCOc1ccc(-c2nnn(CC(=O)c3ccc4c(c3)OCCO4)n2)cc1OCC,-1.86%
7,CCOC(=O)C(Cc1c(F)cccc1F)(NC(C)=O)C(=O)OCC,8.41%
8,CCC(=O)N1CCc2cc(Br)cc(S(=O)(=O)NCCN3CCCCC3CC)c21 (stereo not drawn),-20.4%
9,C=CCn1c(SCc2ccc3nonc3c2)nnc1-c1cccs1,-68.7%
10,COc1cc(CNCCNCC(C)O)ccc1OCc1ccc(Cl)nc1 (stereo not drawn),-8.7%
11,COc1ccc(N(CC(=O)Nc2ccc(C)cn2)S(=O)(=O)c2c(C)noc2C)cc1,-24.8%
12,CN(C)N1C(N)=C(C#N)C(c2cccc(Cl)c2)C2=C1CCCC2=O (stereo not drawn),-26.2%
13,CC(=O)Nc1cccc(NC(=O)CSc2nccn2Cc2ccc(F)cc2)c1,0.742%
14,O=C(c1ccccc1)c1cc([N+](=O)[O-])ccc1N1CCOCC1,-30.7%
15,Cc1ccc(CNC(=O)c2cc(S(=O)(=O)N3CCOCC3)cn2C)cc1,-12.5%
16,Nc1nc(CN2CCN(c3ccccc3)CC2)nc(N2CCCc3ccccc32)n1,-39.6%
17,CCOC(=O)N1CCN(Cc2nc3ccc([N+](=O)[O-])cc3c(=O)n2-c2ccccc2F)CC1,-69.9%
18,O=C1CC2OCC=C3CN4CCC56c7cc([N+](=O)[O-])ccc7N1C5C2C3CC46 (stereo not drawn),-22.4%
19,Cn1c(=O)[nH]c(=O)c2c1nc(NC1CCCC1)n2Cc1ccccc1,15.8%
20,COc1cccc(C(=O)Nc2ncc3c(n2)CC(c2ccc(OC)cc2OC)CC3=O)c1 (stereo not drawn),-17.3%
21,Clc1ccc(CN2CCC(c3nc4ccc(Cl)cc4[nH]3)CC2)cc1,-80.7%

# Reference: paper PMC4336329 (PLoS ONE, 2015)
